Experimental findings from PubChem BioAssay (NCATS) are described below.

Each structure is given as a SMILES string. Results filed as inconclusive are left out. A call without a number means that no potency is given here. Activity calls are given as the source filed them. Unless noted, the call rests on the fitted dose curve.

System in one assay: not listed separately
Nature of the assay: qHTS for Inhibitors of the Functional Ribonucleoprotein Complex (vRNP) of Lymphocytic Choriomeningitis Arenaviruses (LCMV): Viability assay - alamar blue signal for LCMV Primary Screen (AID 1347085; calls by dose curve; tested in HEK293 reporter line; further: nearly all actives have a fitted effect of over 80% in size). The note with it: alamar blue viability counter-screen, LCMV vRNP screen cells; series mostly up to 57.5 µM. (Quantitative high-throughput screening tests each substance at several concentrations.)
In the case of `CC(C)CC[C@@H](O)[C@](C)(O)C1CC[C@@]2(O)C3=CC(=O)[C@@H]4C[C@@H](O)[C@@H](O)C[C@]4(C)C3CC[C@]12C` (stereo not given in full), the Potency result is “inactive”.

In the case of `CCCCCCOC(=O)CCCCC`, the Potency entry is “inactive”.

For the compound `C=C(C)C1Cc2cc3ccc(=O)oc3cc2O1` (stereo not given), the Potency entry is “inactive”.

Turning to `O=C1O[C@@H](c2ccc(O)cc2)Cc2cccc(O)c21`, the Potency entry is “inactive”.

Turning to `O=C1C=C(O)c2cccc(O)c2C1=O`, the Potency result was “inactive”.

As for `CC(=O)c1c(O)cc(O)cc1O`, the Potency result was “inactive”.

Take `N[C@H](C(=O)O)[C@H]1C[C@@H]1C(=O)O`: the Potency entry was “inactive”.

For `COc1c2c(c(CCC(=O)O)c3c1C=CC(C)(C)O3)OC(C)(C)C=C2`, the Potency entry is “inactive”.

Consider `C/C(=N/N=C(\C)c1ccccc1O)c1ccccc1O`, for which the Potency result was “inactive”.

Turning to `O=C1c2c(O)cc(O)cc2O[C@H](c2ccc(O)c(O)c2)[C@@H]1O`, the Potency result was “inactive”.

Consider `COc1c2n(C)ccc3c-2n(c(=O)c1=O)c1ccccc31`, for which the Potency result was “inactive”.

With `O=c1[nH]c(=O)c2ncn(C3OC(CO)C(O)C3O)c2[nH]1` (stereo not given), the Potency entry was “inactive”.

Regarding `COc1c(O)c(O)c2oc(-c3ccccc3)cc(=O)c2c1OC`, the Potency result was “inactive”.

As to `CC1=CC2OC3CC4OC(=O)C=CC=CC(C(C)O)OCC(O)C5(C)OC5C(=O)OCC2(CC1O)C4(C)C31CO1` (stereo not given), the Potency entry is “inactive”.

Regarding `Cc1c(O)c2c(c(C(=O)/C=C/c3ccccc3)c1O)OC(C)(C)C=C2`, the Potency result was “inactive”.

Consider `CN1C2CCC1CC(OC(=O)c1cccc(O)c1)C2` (stereo not given), for which the Potency result was “inactive”.

As to `CC1(C)Oc2ccc3ccc(=O)oc3c2C[C@H]1O[C@@H]1O[C@H](CO)[C@@H](O)[C@H](O)[C@H]1O`, the Potency entry is “inactive”.

As for `c1cnc2c(-c3nccc4c3[nH]c3ccccc34)cccc2c1`, the Potency result was “inactive”.

For `C=C1CC23C[C@H]4[C@@H]5[C@@]6(C)C[C@H](OC(=O)c7ccccc7)[C@@H](OC(C)=O)[C@]57[C@@H]2[C@@H](OC(C)=O)[C@H]1[C@@H](O)[C@H]3[C@H]7N4C6`, the Potency entry was “inactive”.

Turning to `COc1ccc(C(=O)OC2CC3CCC(C2)[N+]3(C)[O-])cc1OC` (stereo not given), the Potency result was “inactive”.

Take `CCCCCCCCC(=O)OCC`: the Potency result is “inactive”.

For the compound `C=C(C)C1CCC(C)(O)CC1` (stereo not given), the Potency entry is “inactive”.

Consider `COC(=O)C1C2CC3c4[nH]c5cc(OC)ccc5c4CCN3CC2CC(OC(=O)c2cc(OC)c(OC)c(OC)c2)C1OC` (stereo not given), for which the Potency result was “inactive”.

In the case of `C#C[C@]1(O)CC[C@@H]2[C@@H]3CCC4=CC(=O)CC[C@@H]4[C@H]3CC[C@@]21CC`, the Potency entry was “inactive”.

On to `C=C[C@]1(C)C=C2C(=O)C[C@H]3C(C)(C)CCC[C@]3(C(=O)O)[C@@]2(O)CC1`, for which the Potency entry was “inactive”.

For `CC1C(=O)OC2CCN3CC=C(COC(=O)C(C)(O)C1(C)O)C23` (stereo not given), the Potency entry is “inactive”.

As to `CCCCCCCCC1OC1CCCCCCCC(=O)O` (stereo not given), the Potency entry was “inactive”.

Take `NC(=O)Nc1ccc(Cl)c(Cl)c1`: the Potency result is “inactive”.

On to `OCCNC1CCCc2c1[nH]c1ccc(-c3ccccc3)cc21` (stereo not given), for which the Potency result is “inactive”.

`C=C1C(=O)O[C@H]2C[C@]3(C)C([C@@H](OC(=O)/C(C)=C/C)[C@H]12)[C@](C)(O)CC[C@H]3O` (stereo not given in full): the Potency entry was “inactive”.

Consider `COc1cc(/C=C/c2ccccc2)cc(OC)c1`, for which the Potency result was “inactive”.

As to `CC(=O)c1ccc(C)cc1`, the Potency result is “inactive”.

For `CC1=CCCC(C)(C)C12CCC(C)O2` (stereo not given), the Potency entry is “inactive”.

`N#CC(c1ccc(O)cc1)N1CCCCC1` (stereo not given): the Potency result is “inactive”.

Regarding `COc1cc(O)c2c(=O)c3c(O)ccc(O)c3oc2c1`, the Potency entry was “inactive”.

`CC(=O)[C@@]1(O)CCC2C3CC[C@H]4C[C@@H](O)CC[C@]4(C)C3CC[C@@]21C` (stereo not given in full): the Potency entry is “inactive”.

As for `COc1cc(C(=O)O)cc(OC)c1OC`, the Potency entry was “inactive”.

Take `CC(C)(O)CC[C@@H](O)[C@](C)(O)C1CC[C@@]2(O)C3=CC(=O)[C@]4(O)C[C@@H](O)[C@@H](O)C[C@]4(C)C3CC[C@]12C` (stereo not given in full): the Potency result was “inactive”.

For `C[C@H]1C[C@@H]2[C@@H]([C@@H](O)C[C@@]3(C)[C@H]2CC[C@]3(O)C(=O)CO)[C@@]2(C)C=CC(=O)C=C12`, the Potency entry was “inactive”.

For the compound `C[C@](Cc1ccc(O)c(O)c1)(NN)C(=O)O`, the Potency entry was “inactive”.

The target in another assay is Nucleoprotein (Lymphocytic choriomeningitis virus (strain Armstrong)) (UniProt P09992). As to the kind of experiment: qHTS for Inhibitors of the Functional Ribonucleoprotein Complex (vRNP) of Lymphocytic Choriomeningitis Arenaviruses (LCMV): LCMV Primary Screen - GLuc reporter signal (AID 1347086). Further: nearly all actives have a fitted effect of over 70% in size. The note with it: LCMV minigenome vRNP cell assay, Gaussia luciferase reporter; series mostly up to 57.5 µM.
Nucleoprotein (Lymphocytic choriomeningitis virus (strain Armstrong)), sequence (P09992 whole entry, looked up): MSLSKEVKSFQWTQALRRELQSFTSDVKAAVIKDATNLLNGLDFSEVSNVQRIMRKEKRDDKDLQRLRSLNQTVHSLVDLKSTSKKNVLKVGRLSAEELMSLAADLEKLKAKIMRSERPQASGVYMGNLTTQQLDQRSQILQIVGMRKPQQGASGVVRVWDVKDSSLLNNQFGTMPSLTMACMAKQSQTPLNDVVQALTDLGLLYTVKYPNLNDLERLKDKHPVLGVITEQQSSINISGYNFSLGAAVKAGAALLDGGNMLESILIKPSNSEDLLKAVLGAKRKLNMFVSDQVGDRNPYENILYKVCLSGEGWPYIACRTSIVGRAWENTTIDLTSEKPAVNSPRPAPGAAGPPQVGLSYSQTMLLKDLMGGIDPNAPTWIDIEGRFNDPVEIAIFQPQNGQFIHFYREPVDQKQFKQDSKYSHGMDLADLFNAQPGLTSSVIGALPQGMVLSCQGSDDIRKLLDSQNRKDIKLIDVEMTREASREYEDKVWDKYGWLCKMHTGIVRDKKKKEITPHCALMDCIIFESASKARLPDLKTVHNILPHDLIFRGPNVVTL
In the case of `CC(C)CC[C@@H](O)[C@](C)(O)C1CC[C@@]2(O)C3=CC(=O)[C@@H]4C[C@@H](O)[C@@H](O)C[C@]4(C)C3CC[C@]12C` (stereo not given in full), the Potency result is “inactive”.

As for `CCCCCCOC(=O)CCCCC`, the Potency result is “inactive”.

Take `C=C(C)C1Cc2cc3ccc(=O)oc3cc2O1` (stereo not given): the Potency result is “inactive”.

For the compound `O=C1O[C@@H](c2ccc(O)cc2)Cc2cccc(O)c21`, the Potency result was “inactive”.

As to `O=C1C=C(O)c2cccc(O)c2C1=O`, the Potency entry is “inactive”.

As for `CC(=O)c1c(O)cc(O)cc1O`, the Potency entry was “inactive”.

Regarding `N[C@H](C(=O)O)[C@H]1C[C@@H]1C(=O)O`, the Potency result is “inactive”.

For the compound `COc1c2c(c(CCC(=O)O)c3c1C=CC(C)(C)O3)OC(C)(C)C=C2`, the Potency entry was “inactive”.

For the compound `C/C(=N/N=C(\C)c1ccccc1O)c1ccccc1O`, the Potency entry is “inactive”.

For the compound `O=C1c2c(O)cc(O)cc2O[C@H](c2ccc(O)c(O)c2)[C@@H]1O`, the Potency result was “inactive”.

Regarding `COc1c2n(C)ccc3c-2n(c(=O)c1=O)c1ccccc31`, the Potency entry is “inactive”.

`O=c1[nH]c(=O)c2ncn(C3OC(CO)C(O)C3O)c2[nH]1` (stereo not given): the Potency result was “inactive”.

As to `COc1c(O)c(O)c2oc(-c3ccccc3)cc(=O)c2c1OC`, the Potency result was “inactive”.

In the case of `CC1=CC2OC3CC4OC(=O)C=CC=CC(C(C)O)OCC(O)C5(C)OC5C(=O)OCC2(CC1O)C4(C)C31CO1` (stereo not given), the Potency result is “inactive”.

For the compound `Cc1c(O)c2c(c(C(=O)/C=C/c3ccccc3)c1O)OC(C)(C)C=C2`, the Potency result was “inactive”.

Consider `CN1C2CCC1CC(OC(=O)c1cccc(O)c1)C2` (stereo not given), for which the Potency entry was “inactive”.

Regarding `CC1(C)Oc2ccc3ccc(=O)oc3c2C[C@H]1O[C@@H]1O[C@H](CO)[C@@H](O)[C@H](O)[C@H]1O`, the Potency result was “inactive”.

With `c1cnc2c(-c3nccc4c3[nH]c3ccccc34)cccc2c1`, the Potency result is “inactive”.

On to `C=C1CC23C[C@H]4[C@@H]5[C@@]6(C)C[C@H](OC(=O)c7ccccc7)[C@@H](OC(C)=O)[C@]57[C@@H]2[C@@H](OC(C)=O)[C@H]1[C@@H](O)[C@H]3[C@H]7N4C6`, for which the Potency entry is “inactive”.

Turning to `COc1ccc(C(=O)OC2CC3CCC(C2)[N+]3(C)[O-])cc1OC` (stereo not given), the Potency result is “inactive”.

For `CCCCCCCCC(=O)OCC`, the Potency entry is “inactive”.

Regarding `C=C(C)C1CCC(C)(O)CC1` (stereo not given), the Potency entry was “inactive”.

Turning to `COC(=O)C1C2CC3c4[nH]c5cc(OC)ccc5c4CCN3CC2CC(OC(=O)c2cc(OC)c(OC)c(OC)c2)C1OC` (stereo not given), the Potency entry was “inactive”.

With `C#C[C@]1(O)CC[C@@H]2[C@@H]3CCC4=CC(=O)CC[C@@H]4[C@H]3CC[C@@]21CC`, the Potency result is “inactive”.

Take `C=C[C@]1(C)C=C2C(=O)C[C@H]3C(C)(C)CCC[C@]3(C(=O)O)[C@@]2(O)CC1`: the Potency result was “inactive”.

As to `CC1C(=O)OC2CCN3CC=C(COC(=O)C(C)(O)C1(C)O)C23` (stereo not given), the Potency entry is “inactive”.

Turning to `CCCCCCCCC1OC1CCCCCCCC(=O)O` (stereo not given), the Potency entry was “inactive”.

As for `NC(=O)Nc1ccc(Cl)c(Cl)c1`, the Potency entry is “inactive”.

Regarding `OCCNC1CCCc2c1[nH]c1ccc(-c3ccccc3)cc21` (stereo not given), the Potency result is “inactive”.

Turning to `C=C1C(=O)O[C@H]2C[C@]3(C)C([C@@H](OC(=O)/C(C)=C/C)[C@H]12)[C@](C)(O)CC[C@H]3O` (stereo not given in full), the Potency entry is “inactive”.

As to `COc1cc(/C=C/c2ccccc2)cc(OC)c1`, the Potency entry is “inactive”.

`CC(=O)c1ccc(C)cc1`: the Potency entry was “inactive”.

Take `CC1=CCCC(C)(C)C12CCC(C)O2` (stereo not given): the Potency result is “inactive”.

Regarding `N#CC(c1ccc(O)cc1)N1CCCCC1` (stereo not given), the Potency result is “inactive”.

Regarding `COc1cc(O)c2c(=O)c3c(O)ccc(O)c3oc2c1`, the Potency entry was “inactive”.

For `CC(=O)[C@@]1(O)CCC2C3CC[C@H]4C[C@@H](O)CC[C@]4(C)C3CC[C@@]21C` (stereo not given in full), the Potency entry is “inactive”.

For `COc1cc(C(=O)O)cc(OC)c1OC`, the Potency entry is “inactive”.

As to `CC(C)(O)CC[C@@H](O)[C@](C)(O)C1CC[C@@]2(O)C3=CC(=O)[C@]4(O)C[C@@H](O)[C@@H](O)C[C@]4(C)C3CC[C@]12C` (stereo not given in full), the Potency entry was “inactive”.

`C[C@H]1C[C@@H]2[C@@H]([C@@H](O)C[C@@]3(C)[C@H]2CC[C@]3(O)C(=O)CO)[C@@]2(C)C=CC(=O)C=C12`: the Potency result was “inactive”.

Regarding `C[C@](Cc1ccc(O)c(O)c1)(NN)C(=O)O`, the Potency result was “inactive”.
